Results: the supplement of paper PMC6897291
Structures can show the parent of a compound that is named as a salt.

Experiments:
[1] = test system: U-2932; assay: growth inhibition by drug alone (1 - RLU/untreated control) (fraction); higher = stronger inhibition; details: 177Lu-lilotomab satetraxetan 0 ug/ml
Outline: (§1)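 RIVA or U-2932 cells, untreated or pretreated 18 h with a radiolabelled anti-CD37 antibody conjugate (~600 MBq/mg; 0.5 µg/ml RIVA, 1 µg/ml U-2932), were washed and seeded at 3,000 cells/well on plates pre-printed with the Selleck Cambridge Cancer Compound library. Doses were 10/100 nM (RIVA) or 10/1,000 nM (U-2932). RealTime-Glo luminescence was read daily from day 3 after 1 h at 37°C. Growth inhibition is 1 − RLU/mean of 48 untreated no-drug wells per plate.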

[2] = test system: U-2932; assay: growth inhibition by drug plus 177Lu-lilotomab satetraxetan (1 - RLU/untreated control) (fraction); higher = stronger inhibition; details: 177Lu-lilotomab satetraxetan 1 ug/ml
Outline: as §1

[3] = test system: RIVA; assay: as above; details: 177Lu-lilotomab satetraxetan 0.5 ug/ml
Outline: as §1

[4] = test system: RIVA; assay: growth inhibition by drug alone (1 - RLU/untreated control) (fraction); higher = stronger inhibition; details: 177Lu-lilotomab satetraxetan 0 ug/ml
Outline: as §1

Compound | growth inhibition by drug alone ([1]; 10 nM, time (day): 3) | growth inhibition by drug alone ([1]; 10 nM, time (day): 4) | growth inhibition by drug alone ([1]; 10 nM, time (day): 5) | growth inhibition by drug alone ([1]; 10 nM, time (day): 6) | growth inhibition by drug alone ([1]; 1000 nM, time (day): 3) | growth inhibition by drug alone ([1]; 1000 nM, time (day): 4) | growth inhibition by drug alone ([1]; 1000 nM, time (day): 5) | growth inhibition by drug alone ([1]; 1000 nM, time (day): 6) | growth inhibition by drug plus 177Lu-lilotomab satetraxetan ([2]; 10 nM, time (day): 3) | growth inhibition by drug plus 177Lu-lilotomab satetraxetan ([2]; 10 nM, time (day): 4) | growth inhibition by drug plus 177Lu-lilotomab satetraxetan ([2]; 10 nM, time (day): 5) | growth inhibition by drug plus 177Lu-lilotomab satetraxetan ([2]; 10 nM, time (day): 6) | growth inhibition by drug plus 177Lu-lilotomab satetraxetan ([2]; 1000 nM, time (day): 3) | growth inhibition by drug plus 177Lu-lilotomab satetraxetan ([2]; 1000 nM, time (day): 4) | growth inhibition by drug plus 177Lu-lilotomab satetraxetan ([2]; 1000 nM, time (day): 5) | growth inhibition by drug plus 177Lu-lilotomab satetraxetan ([2]; 1000 nM, time (day): 6) | growth inhibition by drug plus 177Lu-lilotomab satetraxetan ([3]; 10 nM, time (day): 3) | growth inhibition by drug plus 177Lu-lilotomab satetraxetan ([3]; 10 nM, time (day): 4) | growth inhibition by drug plus 177Lu-lilotomab satetraxetan ([3]; 10 nM, time (day): 5) | growth inhibition by drug plus 177Lu-lilotomab satetraxetan ([3]; 10 nM, time (day): 6) | growth inhibition by drug plus 177Lu-lilotomab satetraxetan ([3]; 100 nM, time (day): 3) | growth inhibition by drug plus 177Lu-lilotomab satetraxetan ([3]; 100 nM, time (day): 4) | growth inhibition by drug plus 177Lu-lilotomab satetraxetan ([3]; 100 nM, time (day): 5) | growth inhibition by drug plus 177Lu-lilotomab satetraxetan ([3]; 100 nM, time (day): 6) | growth inhibition by drug alone ([4]; 10 nM, time (day): 3) | growth inhibition by drug alone ([4]; 10 nM, time (day): 4) | growth inhibition by drug alone ([4]; 10 nM, time (day): 5) | growth inhibition by drug alone ([4]; 10 nM, time (day): 6) | growth inhibition by drug alone ([4]; 100 nM, time (day): 3) | growth inhibition by drug alone ([4]; 100 nM, time (day): 4) | growth inhibition by drug alone ([4]; 100 nM, time (day): 5) | growth inhibition by drug alone ([4]; 100 nM, time (day): 6)
C=CCn1c(=O)c2cnc(Nc3ccc(N4CCN(C)CC4)cc3)nc2n1-c1cccc(C(C)(C)O)n1 | 0.112 | 0.069 | -0.0363 | -0.19 | 0.86 | 0.895 | 0.914 | 0.936 | -0.0165 | 0.0521 | 0.116 | 0.141 | 0.884 | 0.926 | 0.954 | 0.971 | 0.447 | 0.527 | 0.532 | 0.552 | -0.0318 | 0.133 | 0.152 | 0.222 |  |  |  |  |  |  |  | 
COC1=CC(c2cc3ccccc3[nH]2)=N/C1=C\c1[nH]c(C)cc1C [Obatoclax mesylate (GX15-070)] | 0.114 | 0.0688 | -0.0597 | -0.127 | 0.123 | 0.0924 | 0.0457 | -0.0101 | 0.00229 | 0.0671 | 0.129 | 0.144 | 0.143 | 0.163 | 0.242 | 0.343 | 0.479 | 0.58 | 0.604 | 0.618 | 0.201 | 0.411 | 0.412 | 0.435 |  |  |  |  |  |  |  | 
O=C(Nc1ccccc1-c1cn2c(CN3CCNCC3)csc2n1)c1cnc2ccccc2n1 | 0.102 | 0.0775 | -0.0151 | -0.0612 | 0.0868 | 0.0879 | 0.00704 | -0.1 | 0.0225 | 0.0594 | 0.101 | 0.14 | 0.141 | 0.171 | 0.103 | 0.146 | 0.404 | 0.522 | 0.563 | 0.562 | 0.418 | 0.513 | 0.516 | 0.514 | 0.0628 | 0.0902 | 0.0591 | -0.163 | -0.0368 | -0.02 | -0.0409 | -0.193
COc1cc2/c(=N/c3ccc(Br)cc3F)nc[nH]c2cc1OCC1CCN(C)CC1 [Vandetanib (Zactima)] | -0.05 | -0.0325 | -0.0228 | 0.016 | -0.236 | -0.171 | -0.167 | -0.12 | -0.0662 | -0.0404 | -0.009 | 0.0527 | -0.276 | -0.164 | -0.119 | -0.041 | 0.331 | 0.49 | 0.516 | 0.535 | 0.268 | 0.377 | 0.373 | 0.355 |  |  |  |  |  |  |  | 
CN(N=O)C(=O)N[C@@H](C=O)[C@@H](O)[C@H](O)[C@H](O)CO [Streptozotocin (Zanosar)] | -0.0672 | -0.049 | -0.0365 | 0.111 | -0.124 | -0.0755 | -0.109 | -0.156 | -0.0646 | -0.0512 | -0.0238 | 0.118 | -0.0995 | -0.0176 | -0.0119 | 0.0347 | 0.377 | 0.504 | 0.521 | 0.516 | 0.38 | 0.458 | 0.481 | 0.445 | -0.263 | -0.268 | -0.296 | -0.472 | -0.291 | -0.295 | -0.308 | -0.376
O=C(O)C1(C(=O)O)CCC1.[NH2-].[NH2-].[Pt+2] [Carboplatin] | 0.0266 | -0.0103 | -0.0119 | -0.000763 | -0.0124 | -0.0343 | -0.0455 | 0.00969 | -0.0315 | 0.0327 | 0.0748 | 0.141 | 0.0161 | 0.0456 | 0.0793 | 0.221 | 0.458 | 0.519 | 0.538 | 0.54 | 0.528 | 0.554 | 0.565 | 0.569 | -0.0898 | -0.143 | -0.162 | -0.249 | -0.121 | -0.164 | -0.182 | -0.229
CCC1=C[C@@H]2CN(C1)Cc1c([nH]c3ccccc13)[C@@](C(=O)OC)(c1cc3c(cc1OC)N(C)[C@H]1[C@@](O)(C(=O)OC)[C@H](OC(C)=O)[C@]4(CC)C=CCN5CC[C@]31[C@@H]54)C2 [Vinorelbine (Navelbine)] | 0.571 | 0.587 | 0.595 | 0.614 | 0.971 | 0.976 | 0.98 | 0.983 | 0.489 | 0.544 | 0.598 | 0.621 | 0.975 | 0.98 | 0.983 | 0.988 | 0.928 | 0.949 | 0.961 | 0.969 | 0.967 | 0.978 | 0.982 | 0.987 |  |  |  |  |  |  |  | 
C=CCc1cccc(/C=N/NC(=O)CN2CCN(Cc3ccccc3)CC2)c1O | 0.126 | 0.104 | 0.0863 | 0.00412 | 0.161 | 0.136 | 0.0263 | -0.0573 | 0.0573 | 0.108 | 0.173 | 0.215 | 0.15 | 0.163 | 0.17 | 0.249 | 0.608 | 0.648 | 0.666 | 0.668 | 0.392 | 0.492 | 0.488 | 0.509 |  |  |  |  |  |  |  | 
